Data on 16 molecules can be found in the supplement of paper PMC5641865, “A screen for kinase inhibitors identifies antimicrobial imidazopyridine aminofurazans as specific inhibitors of the Listeria monocytogenes PASTA kinase PrkA” (The Journal of Biological Chemistry, 2017).

± gives the standard deviation of the averaged measurements.
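Note: End-point A600 read in BHI broth at 37 °C with 2% DMSO, inhibition computed as (1 − OD with compound plus ceftriaxone ÷ OD with ceftriaxone only) × 100.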

The subject of the assay is Listeria monocytogenes 10403S. As to the kind of experiment: growth inhibition relative to ceftriaxone-alone control; higher = stronger potentiation of ceftriaxone growth inhibition. To be noted: 10 µM; ceftriaxone 1 ug/ml; 12 h.
On to `COc1cc2ncn(-c3cc(OCCc4ccccc4)c(C(N)=O)s3)c2cc1OC`, for which the growth inhibition was -4.76 ± 1.4%.
Next, `Cc1nc(-c2ccccc2)n2nc(NCCCN3CCOCC3)ncc12`: 0.025 ± 1.1%; `CN(C)Cc1cccc(N=C(c2ccccc2)c2c(O)[nH]c3cc(C(=O)N(C)C)ccc23)c1`: 26.5 ± 1.6%; `CNC(=O)c1ccc(C)c(-n2c(C)cc(OCc3ccc(F)cc3F)c(Br)c2=O)c1`: 35.2 ± 11%.
Regarding `CNC(=O)c1sc(-n2cnc3cc(OC)c(OC)cc32)cc1OCc1ccccc1C(F)(F)F`, the growth inhibition was -11 ± 18%.
For `N#Cc1c(NC(=O)c2ccccc2F)sc2c1CCCC2`, the growth inhibition is -3.06 ± 2.3%.
In the case of `COc1ccc2cc(-c3c(-c4ccncc4)nc(-c4ccc([S+](C)[O-])cc4)n3C)ccc2c1` (stereo unspecified), the growth inhibition is 12 ± 0.7%.
With `CCn1c(-c2nonc2N)nc2c(C#CC(C)(C)O)ncc(OC[C@@H]3CCCN3)c21`, the growth inhibition is 74 ± 6.7%.
On to `COc1cccc(/C=N/Nc2ncnc3c2cnn3-c2cccc(OC)c2)c1`, for which the growth inhibition was -3.29 ± 11%.
On to `O=C(NCCCNc1nc(Nc2cccc(NC(=O)N3CCCC3)c2)ncc1I)c1cccs1`, for which the growth inhibition is -19.4 ± 21%.
Next, `Fc1ccc(-c2nc3n(c2-c2ccncc2)CCS3)cc1`: -8.85 ± 15%; `CC(=O)Nc1nc(C)c(-c2ccc(Cl)c(S(=O)(=O)NCCO)c2)s1`: 29.5 ± 2%.
As to `CC1=C(C(=O)Nc2ccc3[nH]ncc3c2)C(c2ccc3ccccc3c2)CC(=O)N1` (stereo unspecified), the growth inhibition amounted to 11.5 ± 2.3%.
For the molecule `COc1cc2/c(=N/c3ccc(Br)cc3F)nc[nH]c2cc1OCC1CCN(C)CC1` [Vandetanib (Zactima)], the growth inhibition was determined as 24.2 ± 29%.
Next, `CNC(=O)c1cccc(C#Cc2cncnc2Nc2ccc(OCc3cccc(F)c3)c(Cl)c2)c1`: -0.177 ± 4.2%; `O=C(Nc1ccc(Oc2ccc3[nH]c(NC(=O)c4ccco4)nc3c2)cc1)Nc1cc(C(F)(F)F)ccc1F`: 9.02 ± 5.9%.
